Source: PubChem BioAssay
JMJD2A Tudor inh: qHTS Assay for Inhibitors of JMJD2A-Tudor Domain | Lysine-specific demethylase 4A (Homo sapiens), O75164 | AlphaScreen JMJD2A-Tudor / H3K4me3 peptide binding | Potency, µM (doses to about 114 µM), without a hit: at the highest dose activity change, negative = inhibition, actives largely listed as inhibitors | 390,000 compounds, 4.4% hits | AID 504339, 2011; note: % is set by controls: 0 for no effect and ±100 for the full control effect; nearly all actives have a fitted effect of over 50% in size
L3MBTL1 inh: qHTS Assay for the Inhibitors of L3MBTL1. Lethal(3)malignant brain tumor-like protein 1 (Homo sapiens), Q9Y468. AlphaScreen L3MBTL1–H3K9me1 peptide binding. Potency, µM (highest dose often 57.1 µM), for inactives: at the highest dose activity, negative = inhibition, hits mostly inhibitors. 230,000 compounds, 0.66% hits. AID 485360, 2010; note: % is set by controls: 0 for no effect and ±100 for the full control effect; nearly all actives have a fitted effect of over 60% in size
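AlphaScreen assay: L3MBTL1 (50 nM final) was preincubated 30 min at room temperature with biotinylated H3(1-15)K9me1 peptide (75 nM final), then 30 min with library compounds; streptavidin donor and nickel chelate acceptor beads (10 ug/mL final) added, 30 min dark.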
BAZ2B block: qHTS Assay for Inhibitors of BAZ2B | Bromodomain adjacent to zinc finger domain protein 2B (Homo sapiens), Q9UIF8 | AID 504333, 2011 | 360,000 compounds, 4.4% hits | Potency, µM (top dose mostly 114 µM), for inactives: at the top dose activity change, negative = inhibition, hits mostly inhibitors | AlphaScreen BAZ2B-H3K14Ac peptide displacement; note: % is set by controls: 0 for no effect and ±100 for the full control effect; nearly all actives have a fitted effect of over 60% in size
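AlphaScreen displacement: compounds (up to 110uM) incubated 30 min at room temperature with a preformed 50 nM BAZ2B/50 nM biotinylated H3K14Ac peptide complex in PBS pH 7.4 with Tween-20. Donor and acceptor beads at 10 ug/mL final added, 20 min light-protected before reading.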
HP1b binding inh: HTS for Inhibitors of HP1-beta Chromodomain Interactions with Methylated Histone Tails; 390,000 compounds, 0.56% hits; Potency, µM (doses to about 114 µM), for the others: top-dose activity change, negative = inhibition, actives largely listed as inhibitors; AlphaScreen HP1-beta / biotin-H3K9me3 peptide binding; Chromobox protein homolog 1 (Homo sapiens), P83916; note: nearly all actives have a fitted effect of over 70% in size
Target sequence (P83916 whole entry, looked up): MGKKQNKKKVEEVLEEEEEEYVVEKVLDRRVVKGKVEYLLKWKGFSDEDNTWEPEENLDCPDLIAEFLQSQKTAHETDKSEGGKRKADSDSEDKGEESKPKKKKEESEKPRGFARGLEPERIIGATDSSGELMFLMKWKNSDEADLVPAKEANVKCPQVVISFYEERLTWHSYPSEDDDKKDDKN
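HP1-beta protein (50 nM final) preincubated 30 min at room temperature with biotinylated H3(1-18)K9me3 peptide (50 nM) in PBS pH 7.4, 0.01% Tween-20, then compound added for 30 min. AlphaScreen streptavidin donor/nickel chelate acceptor beads (10 ug/mL final), 30 min dark, luminescence read.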
G9a block: qHTS Assay for Inhibitors of Histone Lysine Methyltransferase G9a. G9a H3K9 monomethylation, AlphaScreen, 2 h. Potency, µM (doses to about 102 µM), without a hit: top-dose activity, negative = inhibition, usual class: inhibitors. 350,000 compounds, 8.8% hits. AID 504332, 2011; note: % is set by controls: 0 for no effect and ±100 for the full control effect; nearly all actives have a fitted effect of over 75% in size
Target sequence (Q96KQ7 913-1193 limits assumed): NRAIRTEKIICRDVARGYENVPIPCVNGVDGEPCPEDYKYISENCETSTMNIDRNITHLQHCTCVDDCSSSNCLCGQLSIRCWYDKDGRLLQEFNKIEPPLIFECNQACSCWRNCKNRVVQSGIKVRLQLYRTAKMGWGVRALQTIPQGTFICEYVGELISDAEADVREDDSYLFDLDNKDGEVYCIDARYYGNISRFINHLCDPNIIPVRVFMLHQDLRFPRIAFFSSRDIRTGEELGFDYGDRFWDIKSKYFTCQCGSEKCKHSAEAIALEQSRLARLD
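G9a (20 nM) preincubated 15 min RT with compounds, then 500 nM biotinylated H3K9 peptide and 20 uM SAM added; 2 h RT reaction. Monomethyl-H3K9 product detected by AlphaScreen with anti-H3K9me1 antibody, streptavidin donor and anti-rabbit IgG acceptor beads.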
Active calls of the source: *; ? = inconclusive; . = no result given; [ ] = another dose, or the depositor's remark. Most compounds without a hit are left out; they make up all but 11% or so of the library. Calls come from the whole dose curve; as a rule, active = well fitted inhibition curve with a large enough effect; inconclusive = small, poorly fitted or top-dose-only effect; inactive = no such curve, though single readings can be large or run the other way. Potency is the fitted concentration of half-maximal effect.

SMILES	JMJD2A Tudor inh	L3MBTL1 inh	BAZ2B block	HP1b binding inh	G9a block
COc1cccc(C(c2sc3nc(-c4ccco4)nn3c2O)N2CCN(C)CC2)c1 (stereo not given)	-4.2%	.	-11.7%	39.2%	-32.3%[59 µM]
CC(C)c1ccc(NC(=S)NNC(=O)c2cccnc2)cc1	-24.2%	-2.8%	2.0%	13.6%	31.6µM*
O=C(NCC(c1ccc2c(c1)OCO2)N1CCN(c2ccccc2F)CC1)c1ccccc1F (stereo not given)	-29.7%	.	-24.2%	10.3%[57 µM]	-31.8%[59 µM]
CCOc1ccc(C(=O)Nc2cccc(-c3ccc(N4CCOCC4)nn3)c2)cc1OCC	-11.6%	4.7%	-4.9%	4.0%	44.7µM*
COc1ccccc1N1CCN(S(=O)(=O)c2ccc(-c3ccno3)cc2OC)CC1	-23.0%	.	?	12.1%	-18.4%[59 µM]
CCOc1ccc(NC(=S)N(CCc2c(C)[nH]c3ccc(C)cc23)Cc2ccncc2)cc1	25.1µM*	-10.6%	35.5µM*	-19.9%	39.8µM*
COc1ccc(C2CC(O)(C(C)(C)O)NO2)cc1 (stereo not given)	-21.5%	6.5%	16.7%	26.8%	?
COc1ccc(/C=C/C(=O)O)cc1Cl	-2.3%	8.7%	4.0%	29.5%	-4.5%
CCn1c(C(=O)NCc2ccccc2C)cc2oc3ccccc3c21	?	.	-11.2%	-3.8%	-3.5%[59 µM]
C=C(C)C(=O)Nc1cccc(C2=NOC3(C2)C[C@@H](C(N)=O)N(C(=O)c2cc([N+](=O)[O-])cc([N+](=O)[O-])c2C)C3)c1 (stereo not given in full)	17.8µM*	.	28.2µM*	6.31µM*	?
CN(CCc1ccccc1)C(=O)c1ccc(NC(=O)Cc2ccc(NC(=O)C3CCN(C(=O)c4ccccc4)CC3)cc2)cc1	-7.2%	.	.	53.3%	.
CCN(C(=O)CN(C)S(=O)(=O)c1ccc2c(c1)c(=O)n(C)c(=O)n2C)c1ccc(OC)cc1	-2.0%	.	-16.9%	29.2%	-4.4%[59 µM]
O=C(O)c1cc(-c2ccccn2)n[nH]1	-1.1%	1.4%	44.7µM*	36.9%	-47.7%
COc1ccc(NC2=C(c3ccccc3)C(=O)c3ccccc32)cc1Cl	-26.7%	.	0.3%	32.6%	13.3%[59 µM]
Cc1ccc(N/C(=C\C(=O)c2ccccc2)C(=O)O)cc1	?	1.2%	56.2µM*	6.2%	?
Cc1cccc(C)c1-n1c(C)cc(/C=N\NC(=O)CC(=O)NC2CCCCC2)c1C	?	-13.3%	50.1µM*	?	-4.0%[59 µM]
O=S1(=O)CCC(NC(=S)NC2CCS(=O)(=O)C2)C1 (stereo not given)	-2.4%	1.7%	-31.4%	25.6%	-1.2%[59 µM]
O=C(COc1ccc(F)cc1Cl)Nc1nc(-c2ccccn2)cs1	.	-9.0%	10.1%	.	?
Cc1ccc(CNC(=O)c2ccc(Cn3c(=O)c4ccccc4n(CC(=O)Nc4ccc(C)cc4C)c3=O)cc2)cc1	-6.5%	.	-24.8%	37.3%	-1.3%[59 µM]
O=c1c2ccccc2sn1-c1cc(S(=O)(=O)N2CCOCC2)ccc1N1CCCCC1	12.6µM*	.	.	?	.
Fc1ccccc1Nc1nc2c(s1)CCc1ccccc1-2	.	-8.0%	?	.	6.31µM*
CCCCNc1c([N+](=O)[O-])cc(C(=O)O)cc1[N+](=O)[O-]	-10.9%	-3.4%	-31.5%	7.3%	10.3%[59 µM]
COC(=O)c1ccc(CSc2nnc3n(Cc4ccccc4OC)c(=O)c4ccccc4n23)o1	-22.6%	-4.6%	-31.6%	10.3%	44.7µM*
O=C(O)C1CC=CCC1C(=O)NNc1ccccc1 (stereo not given)	9.8%[57.1 µM]	.	-11.0%	4.5%	14.1µM*
COc1ccc(N2CCN(c3nc(=S)n(-c4ccccc4)c(C)c3C(C)=O)CC2)cc1	-34.6%	.	-9.4%	1.3%	-12.7%[59 µM]
Fc1ccc2nc(Nc3nc4cc5c(cc4s3)OCO5)sc2c1	-15.4%	7.9%	-2.4%	25.0%	4.4%[59 µM]
COc1cccc(OCc2nc(-c3cccc([N+](=O)[O-])c3)no2)c1	-21.7%	.	-19.4%	4.9%	9.7%[59 µM]
